This is a sample that favours compounds with a hit; in the whole collection about 1.4% have one here.
IDH1 R132H inh – inhibitors of human mutant IDH1 R132H; O75874; IDH1-R132H enzyme, NADPH consumption, diaphorase/resazurin fluorescence; Potency, µM (titrated, usually from 76.6 µM), without a hit: top-dose activity change, negative = inhibition, hits mostly inhibitors; 0.093% of 390,000 active; further: potency means the concentration at half of the fitted maximal effect; nearly all actives have a fitted effect of over 65% in size
Target sequence (O75874 whole entry R132H, stated change not applied): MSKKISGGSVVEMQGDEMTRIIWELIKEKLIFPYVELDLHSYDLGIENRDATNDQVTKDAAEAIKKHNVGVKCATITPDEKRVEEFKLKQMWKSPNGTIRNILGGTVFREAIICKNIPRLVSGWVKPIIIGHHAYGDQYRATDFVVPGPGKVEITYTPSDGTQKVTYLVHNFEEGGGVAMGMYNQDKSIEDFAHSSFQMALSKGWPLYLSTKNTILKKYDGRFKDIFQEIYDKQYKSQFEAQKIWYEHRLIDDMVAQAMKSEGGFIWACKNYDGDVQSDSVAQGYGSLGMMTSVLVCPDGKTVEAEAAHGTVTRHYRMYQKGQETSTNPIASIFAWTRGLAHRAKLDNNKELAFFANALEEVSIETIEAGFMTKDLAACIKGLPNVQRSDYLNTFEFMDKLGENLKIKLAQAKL
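IDH1-R132H (0.5 ug/mL) preincubated 30 min with compound, then NADPH (0.016 mM) and alpha-KG (2 mM) added; 80 min at RT, pH 7.5. Remaining NADPH coupled via diaphorase/resazurin to fluorescence (540/590 nm); concentration-response curves normalized to no-enzyme control.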
GLS inhibitor – blocks human kidney-isoform glutaminase activity. Potency, µM (titrated, usually from 45.5 µM), without a hit: top-dose activity change, negative = inhibition, hits mostly inhibitors. AID 624170. 0.21% of 410,000 active. GLS enzymatic activity, qHTS titration. O94925; further: potency means the concentration at half of the fitted maximal effect
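Read-out is an Amplex red fluorescence increase coupled through glutamate oxidase and HRP, measured before and after 30 min room-temperature incubation. hKGA is in 45 mM KH2PO4 (pH 8.2) with 0.02% Tween-20; glutamine added as 1mM solution.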
TrxR1 substrate – rat thioredoxin reductase 1 substrate activity | O89049 | purified TrxR1 substrate turnover, NADPH consumption readout | Potency, µM (highest dose often 114 µM), without a hit: at the top dose activity change, negative = substrate turnover | 0.01% of 390,000 active | AID 588456; further: potency means the concentration at half of the fitted maximal effect; nearly all actives have a fitted effect of over 50% in size
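Rat TrxR1, dispensed at 90 nM, was prereduced with 400 uM NADPH (final) for 5 min at ~22 deg C, then incubated with compound 15 min before 400 uM selenite. A first-read NADPH fluorescence drop versus no-compound background flagged substrates.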
rTrxR1 inhibitor – blocks rat thioredoxin reductase 1; recombinant rTrxR1, NADPH fluorescence consumption, selenite substrate; AID 588453; 1% of 390,000 active; Potency, µM (highest dose often 114 µM), for inactives: top-dose activity change, negative = inhibition, usual class: inhibitors; O89049; further: potency means the concentration at half of the fitted maximal effect; nearly all actives have a fitted effect of over 65% in size
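Rat TrxR1 (90 nM in the dispensed reagent) was pre-reduced with 400 uM NADPH for 5 min at room temperature, then incubated with compound for 15 min. After 400 uM selenite was added, NADPH fluorescence (Ex 340/Em 450 nm) was followed for 8 min.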
PKM2 activator – PKM2 (human) enzyme activation | Potency, µM (titrated, usually from 57.5 µM), for the others: top-dose activation, actives largely listed as activators | purified PKM2, Kinase-Glo ATP luminescence, activation; response scale: 0% is enzyme alone, no compound | P14618 | 0.34% of 260,000 active; further: potency means the concentration at half of the fitted maximal effect; nearly all actives have a fitted effect of over 55% in size
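ATP formation by purified human PK-M2, quantified via coupled luciferase luminescence after 1 h at room temperature with 0.1 mM ADP and 0.5 mM PEP final.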
LDHA inh – blocks human lactate dehydrogenase A; P00338; purified LDHA, NADH/diaphorase-resazurin fluorescence; hits give low values; activity change, % (values are at about 110 or 230 µM); 0.15% of 480,000 active; AID 1347041; in the data active means activity change below about -30%; inconclusive means mostly about -25% to -30%;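 further: plate controls were DMSO wells for no effect and wells without enzyme for full effect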
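Human LDH5 at 2 nM final in Tris HCl pH 7.4 with 0.06 mM NADH and 0.2 mM pyruvate, reacted 5 minutes at room temperature. Remaining NADH coupled via diaphorase/resazurin; resorufin fluorescence read at 0 and 20 minutes, normalized to enzyme-free and DMSO wells.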
* hit, by the source's call; ! = not confirmed by another sample; [ ] = another dose, or the depositor's remark. Unless noted, the call rests on the fitted dose curve; in most records, active means well fitted curve in the direction sought with a large enough effect; inconclusive means small, poorly fitted or top-dose-only effect, or another doubt; inactive means no such curve, though single readings can be large; an effect the other way counts as inactive or inconclusive. Unless noted, on the % scale 0 is the no-effect control and ±100 the full control effect.

Results for COc1ccccc1-c1cc(C(F)(F)F)nc(S(=O)(=O)CCCC(=O)Nc2cc(OC)c(OC)c(OC)c2)n1 ?
IDH1 R132H inh: -12%; GLS inhibitor: 10%; TrxR1 substrate: -5%; rTrxR1 inhibitor: 22µM*; LDHA inh: -5

Results for COc1ccc(NC(=S)Nc2ncccc2C)c(OC)c1 ?
IDH1 R132H inh: 5%; GLS inhibitor: 0%; TrxR1 substrate: 6%; rTrxR1 inhibitor: 1.8µM*; PKM2 activator: 0%; LDHA inh: -1

How did Cc1c(NC(=O)c2cc(-c3ccc(Cl)c(Cl)c3)on2)c(=O)n(-c2ccccc2)n1C do in these assays?
IDH1 R132H inh: 5%; GLS inhibitor: 16µM*!; TrxR1 substrate: 1%; rTrxR1 inhibitor: 17%; PKM2 activator: 2%; LDHA inh: -12

Results for O=C(CCC(=O)c1ccc2c(c1)CCC2)NC1CCCCC1 ?
LDHA inh: 4

Results for O=C1C=C(N2CCOCC2)c2cccc3cccc1c23 ?
IDH1 R132H inh: 13%; GLS inhibitor: -2%; LDHA inh: -1

Results for N#CC1=C(N)C2=CCCC[C@H]2[C@H](c2ccc(Br)cc2)C1(C#N)C#N ?
IDH1 R132H inh: inconclusive; GLS inhibitor: -10%; TrxR1 substrate: 3%; rTrxR1 inhibitor: 5µM*; PKM2 activator: 7.9µM*; LDHA inh: 21

How did COc1cccc(CCc2nnc(CCC(=O)N3CCN(Cc4ccccn4)CC3)o2)c1 do in these assays?
IDH1 R132H inh: -10%; GLS inhibitor: 0%; TrxR1 substrate: 6%; rTrxR1 inhibitor: 32µM*; PKM2 activator: 5%; LDHA inh: 7

What do the screens show for `COc1ccccc1CC(=O)NC(c1cccs1)C1CCCC1` (stereo not given)?
LDHA inh: 2

Results for COc1ccccc1Cn1c(=S)[nH]c2cc(C(=O)NCC3CCCO3)ccc2c1=O (stereo not given) ?
IDH1 R132H inh: 4%; GLS inhibitor: 51%; TrxR1 substrate: 7%[57.1 µM]; rTrxR1 inhibitor: 20%[57.1 µM]; PKM2 activator: 5%; LDHA inh: -10

Results for COC(=O)C(C)N1C(=O)S/C(=C/c2ccc(C)o2)C1=O (stereo not given) ?
LDHA inh: 61

Results for COc1ccc(NS(=O)(=O)c2ccc(NC(=S)NCC3CCCO3)cc2)cc1 (stereo not given) ?
IDH1 R132H inh: 0%; GLS inhibitor: -1%; TrxR1 substrate: -6%; rTrxR1 inhibitor: inconclusive; PKM2 activator: -1%; LDHA inh: 0

What do the screens show for `Cc1cccc(CSc2nn3c(=O)c(C)nnc3s2)c1`?
IDH1 R132H inh: 5%; GLS inhibitor: -4%; TrxR1 substrate: -8%; rTrxR1 inhibitor: -10%; PKM2 activator: 10µM*; LDHA inh: -5

Results for CC(=O)Oc1ccc(N2C(=O)C3C(C2=O)C2(C)C=CC3(C)O2)cc1 (stereo not given) ?
PKM2 activator: 24%

How did Cc1cc(N/N=C/c2ccc(O)cc2)nc(NS(=O)(=O)c2ccccc2)n1 do in these assays?
IDH1 R132H inh: 2%; GLS inhibitor: 13µM*; TrxR1 substrate: -7%; rTrxR1 inhibitor: -13%; PKM2 activator: 12%; LDHA inh: -1

What do the screens show for `Cc1ccc(C(=O)NC(=S)Nc2ccc(N3CCOCC3)cc2)cc1C`?
IDH1 R132H inh: 1%; GLS inhibitor: 11%; TrxR1 substrate: 6%[57.1 µM]; rTrxR1 inhibitor: inconclusive; PKM2 activator: 0%; LDHA inh: 9

Results for S=C(Nc1ccccc1)Nc1nccs1 ?
IDH1 R132H inh: -8%; GLS inhibitor: -2%; TrxR1 substrate: 12%[57.1 µM]; rTrxR1 inhibitor: inconclusive; PKM2 activator: -1%; LDHA inh: -2

How did O=C(O)C(Sc1ccc(F)c(Cl)c1)c1ccccc1 (stereo not given) do in these assays?
LDHA inh: -2

What do the screens show for `COc1ccc(CNC(=O)Nc2cccs2)cc1OC`?
IDH1 R132H inh: 2%; GLS inhibitor: 0%; TrxR1 substrate: -1%; rTrxR1 inhibitor: -16%; PKM2 activator: 18µM*; LDHA inh: -7

Results for O=C(NCc1ccco1)/C(=C\c1ccco1)NC(=O)c1ccc(Br)o1 ?
IDH1 R132H inh: 6%; GLS inhibitor: -2%; TrxR1 substrate: -11%[57.1 µM]; rTrxR1 inhibitor: 7%[57.1 µM]; PKM2 activator: 0%; LDHA inh: -1

Results for COC(=O)c1cc(NC(=S)NC(=O)c2ccccc2)ccc1N1CCOCC1 ?
IDH1 R132H inh: -6%; GLS inhibitor: 7%; TrxR1 substrate: -15%; rTrxR1 inhibitor: 28µM*; PKM2 activator: -9%; LDHA inh: -7

How did Cc1ccc2[nH]cc(C(C(=O)O)N3CCN(c4ncc(Br)cn4)CC3)c2c1 (stereo not given) do in these assays?
LDHA inh: 8

How did CCOC(=O)c1ccc(N2N=C(C)/C(=C/C=C/c3ccco3)C2=O)cc1 do in these assays?
IDH1 R132H inh: -1%; GLS inhibitor: -1%; TrxR1 substrate: -2%; rTrxR1 inhibitor: -10%; PKM2 activator: -10%; LDHA inh: -2

How did CCC(=O)Nc1ccc(-c2csc(NCCOC)n2)cc1 do in these assays?
LDHA inh: 8

Results for O=C(O)c1ccc(-n2cccc2/C=C2\SC(=O)N(Cc3ccc(Br)cc3)C2=O)cc1 ?
LDHA inh: -1

Results for Nc1ccc2nc(CCCCCCc3nc4ccc(N)cc4[nH]3)[nH]c2c1 ?
IDH1 R132H inh: -5%; GLS inhibitor: 31%; TrxR1 substrate: 3%; rTrxR1 inhibitor: 20%; PKM2 activator: 13µM*; LDHA inh: 1

Results for Cc1c(Cl)cccc1NC(CC(=O)c1ccccc1)C(=O)OCC(=O)c1cccs1 (stereo not given) ?
IDH1 R132H inh: 3%; GLS inhibitor: -3%; TrxR1 substrate: -8%; rTrxR1 inhibitor: 40µM*; PKM2 activator: 16%; LDHA inh: -3

What do the screens show for `COC(=O)C(NC(=O)c1ccc(OC)cc1)(Nc1nc(C2CC2)cs1)C(F)(F)F` (stereo not given)?
LDHA inh: 8

How did CC1C/C(=C/c2ccccn2)C(=O)/C(=C/c2ccccn2)C1 (stereo not given) do in these assays?
IDH1 R132H inh: 6%; GLS inhibitor: 0%; TrxR1 substrate: 5%[57.1 µM]; rTrxR1 inhibitor: inconclusive; PKM2 activator: inconclusive; LDHA inh: 10

What do the screens show for `COc1ccc(C2=C(O)C(=O)N(c3ccc(OC)cc3)C2c2cccc(Br)c2)cc1` (stereo not given)?
LDHA inh: 0
